The source of these data is the supplement of paper PMC9942566.

Each structure is given as a SMILES string. Counter-ions that a name gives are not always drawn. ± gives the standard deviation of the averaged measurements.

The subject of this experiment is Serratia marcescens K904 PosmB-luxCDABE reporter (pMQ747). Nature of the experiment: PosmB-lux reporter fold induction (RLU/OD600 relative to no-compound control), highest over Biolog concentrations; higher = stronger reporter activation. The conditions noted are these: ΔrcsB mutant CMS5177; 4 h. The procedure:
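Serratia marcescens K904 (wild type) or its isogenic ΔrcsB mutant, carrying the Rcs-dependent PosmB-luxCDABE reporter plasmid pMQ747, was grown in LB at OD600 0.1 in Biolog Phenotype MicroArray plates PM11-20 for 4 h at 30-32°C. Each compound is present at 3-4 proprietary concentrations (not stated); per the Fig. S1 legend the value given is the highest fold over those wells. Three independent trials.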
In the case of `CO[C@@]1(NC(=O)CSCC#N)C(=O)N2C(C(=O)O)=C(CSc3nnnn3C)CS[C@@H]21` [Cefmetazole] (Biolog plate: PM15, well positions: A9-12), the “PosmB-lux reporter fold induction” value was determined as 1.51 ± 0.23.

Turning to `O=[Si](O)O` [sodium metasilicate] (Biolog plate: PM18, well positions: E1-4), the “PosmB-lux reporter fold induction” value came out at 0.928 ± 0.32.

Turning to `COc1cc(NS(=O)(=O)c2ccc(N)cc2)ncn1` [sulfamono-methoxine] (Biolog plate: PM17, well positions: C9-12), the “PosmB-lux reporter fold induction” value was 1.4 ± 0.25.

As for `CC[C@H]1OC(=O)C[C@@H](O)[C@H](C)[C@@H](O[C@@H]2O[C@H](C)[C@@H](O[C@H]3C[C@@](C)(O)[C@@H](O)[C@H](C)O3)[C@H](N(C)C)[C@H]2O)[C@@H](CC=O)C[C@@H](C)C(=O)/C=C/C(C)=C/[C@@H]1CO[C@@H]1O[C@H](C)[C@@H](O)[C@@H](OC)[C@H]1OC` [Tylosin] (Biolog plate: PM13, well positions: H9-12), the “PosmB-lux reporter fold induction” value was 4.38 ± 1.6.

Turning to `CNC(C)C1CCC(N)C(OC2C(N)CC(N)C(OC3OCC(C)(O)C(NC)C3O)C2O)O1` (stereo not given) [Gentamicin] (Biolog plate: PM11, well positions: G5-8), the “PosmB-lux reporter fold induction” value turned out to be 1.47 ± 0.41.

For `N[C@@H]1CONC1=O` [D-Cycloserine] (Biolog plate: PM15, well positions: B1-4), the “PosmB-lux reporter fold induction” value was 1.43 ± 0.18.

In the case of `NC(CO)C(=O)NNCc1ccc(O)c(O)c1O` (stereo not given) [Benserazide] (Biolog plate: PM20, well positions: A9-12), the “PosmB-lux reporter fold induction” value was 0.916 ± 0.14.

In the case of `CN(C)[C@@H]1C(O)=C(C(N)=O)C(=O)[C@@]2(O)C(O)=C3C(=O)c4c(O)ccc(Cl)c4[C@@](C)(O)[C@H]3C[C@@H]12` [Chlortetracycline] (Biolog plate: PM11, well positions: A5-8), the “PosmB-lux reporter fold induction” value was found to be 1.3 ± 0.26.

Take `O=C1C=C(O)C(=O)c2ccccc21` [lawsone] (Biolog plate: PM19, well positions: E9-12): the “PosmB-lux reporter fold induction” value was determined as 1.14 ± 0.35.

On to `Nc1ccc(S(N)(=O)=O)cc1` [sulfanilamide] (Biolog plate: PM16, well positions: B5-8), for which the “PosmB-lux reporter fold induction” value turned out to be 1.59 ± 0.33.

Take `CC1(C)S[C@@H]2[C@H](NC(=O)[C@H](N)c3ccccc3)C(=O)N2[C@H]1C(=O)O` [Ampicillin] (Biolog plate: PM13, well positions: A2-4): the “PosmB-lux reporter fold induction” value is 1.06 ± 0.25.

Take `CO[C@@]1(NC(=O)Cc2cccs2)C(=O)N2C(C(=O)O)=C(COC(N)=O)CS[C@@H]21` [Cefoxitin] (Biolog plate: PM14, well positions: E1-4): the “PosmB-lux reporter fold induction” value came out at 1.2 ± 0.19.

With `Nc1ccc(S(=O)(=O)Nc2ccc(Cl)nn2)cc1` [sulfachloro-pyridazine] (Biolog plate: PM17, well positions: C5-8), the “PosmB-lux reporter fold induction” value came out at 1.63 ± 0.15.

`O=[N+]([O-])c1ccc(-[n+]2nc(-c3ccccc3)nn2-c2ccc(I)cc2)cc1` [iodonitro tetrazolium violet] (Biolog plate: PM19, well positions: D5-8): the “PosmB-lux reporter fold induction” value is 0.242 ± 0.11.

Take `Cc1cc(O)cc(C)c1Cl` [chloroxylenol] (Biolog plate: PM16, well positions: H5-8): the “PosmB-lux reporter fold induction” value was 1.72 ± 0.43.

With `CCCCCCCCCCCC[N+](C)(C)CCOc1ccccc1` [Domiphen bromide] (Biolog plate: PM15, well positions: D5-8), the “PosmB-lux reporter fold induction” value came out at 2.39 ± 0.17.

With `C[n+]1cc2c3c(ccc2c2ccc4cc5c(cc4c21)OCO5)OCO3` [Sanguinarine] (Biolog plate: PM14, well positions: A9-12), the “PosmB-lux reporter fold induction” value was determined as 1.14 ± 0.32.

As to `CC1COc2c(N3CCN(C)CC3)c(F)cc3c(=O)c(C(=O)O)cn1c23` (stereo not given) [Ofloxacin] (Biolog plate: PM11, well positions: H9-12), the “PosmB-lux reporter fold induction” value turned out to be 1.96 ± 0.47.

`Cc1ccccc1C(OCCN(C)C)c1ccccc1` (stereo not given) [orphenadrine] (Biolog plate: PM20, well positions: B1-4): the “PosmB-lux reporter fold induction” value is 1.4 ± 0.12.

Turning to `c1cnc2c(c1)ccc1cccnc12` [1,10-Phenanthroline] (Biolog plate: PM15, well positions: C9-12), the “PosmB-lux reporter fold induction” value came out at 1.32 ± 0.23.

`Nc1ncn([C@@H]2O[C@H](CO)[C@@H](O)[C@H]2O)c(=O)n1` [5-azacytidine] (Biolog plate: PM16, well positions: E5-8): the “PosmB-lux reporter fold induction” value stood at 2.23 ± 0.64.

Consider `NC(=O)NO` [Hydroxyurea] (Biolog plate: PM15, well positions: H5-8), for which the “PosmB-lux reporter fold induction” value worked out at 13.9 ± 5.4.

With `CC(CN1c2ccccc2Sc2ccccc21)N(C)C` (stereo not given) [Promethazine] (Biolog plate: PM14, well positions: H5-8), the “PosmB-lux reporter fold induction” value came to 1.43 ± 0.21.

For `CCn1cc(C(=O)O)c(=O)c2cc(F)c(N3CCNC(C)C3)c(F)c21` (stereo not given) [Lomefloxacin] (Biolog plate: PM11, well positions: B9-12), the “PosmB-lux reporter fold induction” value was 1.19 ± 0.24.

For the compound `CCOc1ccc2ccccc2c1C(=O)N[C@@H]1C(=O)N2[C@@H]1SC(C)(C)[C@@H]2C(=O)O` [Nafcillin] (Biolog plate: PM11, well positions: D9-12), the “PosmB-lux reporter fold induction” value was 1.05 ± 0.14.

On to `CCC(C)CCCC(=O)N[C@@H](CCN)C(=O)N[C@H](C(=O)N[C@@H](CCN)C(=O)N[C@H]1CCNC(=O)[C@H]([C@@H](C)O)NC(=O)[C@H](CCN)NC(=O)[C@H](CCN)NC(=O)[C@H](CC(C)C)NC(=O)[C@@H](CC(C)C)NC(=O)[C@H](CCN)NC1=O)[C@@H](C)O` (stereo not given in full) [Colistin] (Biolog plate: PM11, well positions: C5-8), for which the “PosmB-lux reporter fold induction” value was found to be 1.1 ± 0.22.

On to `N=C(N)N` [Guanidine hydrochloride] (Biolog plate: PM15, well positions: A5-8), for which the “PosmB-lux reporter fold induction” value turned out to be 2.09 ± 0.16.

Consider `[Cl][Cu][Cl]` [Cupric chloride] (Biolog plate: PM13, well positions: H1-4), for which the “PosmB-lux reporter fold induction” value came out at 1.06 ± 0.1.

In the case of `O=C1CN(/N=C/c2ccc([N+](=O)[O-])o2)C(=O)N1` [Nitrofurantoin] (Biolog plate: PM14, well positions: E5-8), the “PosmB-lux reporter fold induction” value was 1.19 ± 0.084.

On to `O=c1ccc2ccc(O)cc2o1` [umbelliferone] (Biolog plate: PM19, well positions: C5-8), for which the “PosmB-lux reporter fold induction” value was 0.964 ± 0.57.

Regarding `CN[C@@H]1[C@H](O[C@H]2[C@H](O[C@H]3[C@H](O)[C@@H](O)[C@H](N=C(N)N)[C@@H](O)[C@@H]3N=C(N)N)O[C@@H](C)[C@]2(O)C=O)O[C@@H](CO)[C@H](O)[C@H]1O` [streptomycin] (Biolog plate: PM16, well positions: E1-4), the “PosmB-lux reporter fold induction” value was 1.98 ± 0.69.

In the case of `Cc1cc(N)c2ccccc2[n+]1CCCCCCCCCC[n+]1c(C)cc(N)c2ccccc21` [Dequalinium chloride] (Biolog plate: PM13, well positions: A5-8), the “PosmB-lux reporter fold induction” value worked out at 1.05 ± 0.21.

Turning to `O=C1OC(CN2CCOCC2)CN1/N=C/c1ccc([N+](=O)[O-])o1` (stereo not given) [Furaltadone] (Biolog plate: PM14, well positions: A5-8), the “PosmB-lux reporter fold induction” value came to 1.51 ± 0.47.

Regarding `CN(C)[C@@H]1C(O)=C(C(N)=O)C(=O)[C@@]2(O)C(O)=C3C(=O)c4c(O)cccc4[C@@](C)(O)[C@H]3C[C@@H]12` [Tetracycline] (Biolog plate: PM12, well positions: A5-8), the “PosmB-lux reporter fold induction” value was found to be 1.12 ± 0.097.

Regarding `CN(C)C(=O)/N=N/C(=O)N(C)C` [diamide] (Biolog plate: PM16, well positions: D5-8), the “PosmB-lux reporter fold induction” value was determined as 2.26 ± 0.64.

Consider `CCc1cc(C(N)=S)ccn1` [ethionamide] (Biolog plate: PM17, well positions: B9-12), for which the “PosmB-lux reporter fold induction” value is 0.857 ± 0.29.

`N.N.N.N.N.N.[Cl-].[Cl-].[Cl-].[Co+3]` [hexammine cobalt (III) chloride] (Biolog plate: PM19, well positions: H1-4): the “PosmB-lux reporter fold induction” value was 1.35 ± 0.2.

For the compound `CC(Oc1ccccc1)C(=O)N[C@@H]1C(=O)N2[C@@H]1SC(C)(C)[C@@H]2C(=O)O` (stereo not given in full) [phenethicillin] (Biolog plate: PM19, well positions: F1-4), the “PosmB-lux reporter fold induction” value worked out at 1.15 ± 0.37.

As for `CC(=O)O[C@H]1C[C@@]2(C)[C@@H](C[C@@H](O)[C@H]3[C@@]4(C)CC[C@@H](O)[C@@H](C)[C@@H]4CC[C@@]32C)/C1=C(\CCC=C(C)C)C(=O)O` [Fusidic acid] (Biolog plate: PM15, well positions: C5-8), the “PosmB-lux reporter fold induction” value turned out to be 1.43 ± 0.16.

With `NC(=O)c1cc[n+](CC2=C(C(=O)[O-])N3C(=O)[C@@H](NC(=O)[C@@H](c4ccccc4)S(=O)(=O)O)[C@H]3SC2)cc1` [cefsulodin] (Biolog plate: PM17, well positions: H1-4), the “PosmB-lux reporter fold induction” value worked out at 1.35 ± 0.096.
